Source: PubChem
Dicer inh: inhibitors of human Dicer processing of pre-microRNA | Q9UPY3 | cat-ELCCA pre-miR-21 Dicer processing, chemiluminescence; active compounds read high | z-score at 25 µM | hit rate 6% among 47,000 | AID 1347074; in the data active = z-score above about 3, passing the limit was not always enough;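 also: higher signal means more uncleaved substrate so more Dicer inhibition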
Numbers stand for hits; 0 = inactive. The full list was thinned out, with hits kept by preference.

SMILES	Dicer inh
CC(C)(C)c1ccc(-c2cc3ncnc(Nc4cccc(Cl)c4)c3s2)cc1	0
COc1ccc(C2SCCN2S(=O)(=O)c2ccc(C)cc2)cc1Br (centres undefined)	0
N=C(N)SCc1ccc(F)cc1	0
Cn1c(=O)c2c(nc(Sc3ccccc3N)n2C)n(C)c1=O	0
COc1ccc(C(=O)N=S2CCN(S(=O)(=O)c3ccc(Cl)cc3)CC2)cc1	0
CCCC(=O)N(c1ccc2oc(=O)sc2c1)S(=O)(=O)c1ccc(OC)cc1	0
CN(C)/C=N/S(=O)(=O)c1ccc(-n2nc(C(F)(F)F)cc2-c2cccs2)cc1	0
Cc1c(C(=O)c2ccc(Cl)cc2)oc2c(Cl)cc(Cl)cc12	0
O=C(Nc1ccc(Cl)cc1)N1CCCc2ccccc21	4.3
Cc1ccc(C(=O)CC2(O)C(=O)Nc3ccc(Br)cc32)cc1 (centres undefined)	0
COc1cccc(OCC(O)Cn2c(C)[n+](C)c3ccccc32)c1 (centres undefined)	0
Cc1ccc2nc(Nc3nc(C)cc(=O)[nH]3)nc(C)c2c1	0
O=C(CSc1nc2c(Cl)cc(Cl)cc2s1)Nc1cc(Cl)cc(Cl)c1	0
CCOC(=O)c1c(C)oc2c1c1c(c3ccccc32)OCN(CC2CCCO2)C1 (centres undefined)	0
OCCCc1nc2ccccc2n1CCCCOc1ccc(Cl)cc1	6.1
CC1CN(c2nc3ccccc3nc2SCC(=O)NC2CCCCC2)CC(C)O1 (centres undefined)	0
CC1(C(=O)O)Cc2ccccc2C(=O)O1 (centres undefined)	3.9
CN(CCOC(=O)c1ccco1)C(C)(C)C	3.4
Cc1cc2n(n1)C(c1cccc(O)c1O)Nc1c(C)cccc1-2 (centres undefined)	0
CCOc1ccc2c(C)[nH]c(=O)cc2c1	0
O=C(O)CSCC(=O)NCc1csc2ccc(Cl)cc12	0
CC1(C)CC(=O)C2=C(C1)Nc1ccccc1NC2c1ccccc1F (centres undefined)	0
COc1cc2cc(C(=O)N3CCN(c4cc(C)nc5ccccc45)CC3)c(=O)oc2cc1OC	0
CC(=O)n1c(-c2ccc(C)cc2)cc(-c2ccc(C)cc2)c(C#N)c1=O	3.4
CCn1c[n+](CC(O)COc2ccccc2)c2ccccc21 (centres undefined)	0
SMILES	Dicer inh
FC(F)(F)c1c2c(nc3cc(-c4ccc(Cl)cc4)nn13)-c1ccccc1C2	0
COc1ccc(C(=O)OCC(=O)c2ccc(Br)cc2)cc1OC	0
CN(C)c1ccc(/C=C(\C#N)c2ccc([N+](=O)[O-])cc2)cc1[N+](=O)[O-]	0
O=c1c(=CNc2ccccc2)c(=O)c2cccc3cccc1c32	0
O=C(/C=C/c1ccccc1)NNC(=O)c1sccc1-n1cccc1	0
Cc1ccccc1C1=NC(C(F)(F)F)(C(F)(F)F)N=C(N(C)C)O1	0
CO[C@H]1C[C@H](O[C@H]2[C@H](C)[C@@H](O[C@@H]3O[C@H](C)C[C@H](N(C)C)[C@H]3OC(C)=O)[C@@H](C)C[C@@]3(CO3)C(=O)[C@H](C)[C@@H](OC(C)=O)[C@@H](C)[C@@H](C)OC(=O)[C@@H]2C)O[C@@H](C)[C@@H]1OC(C)=O	0
O=S(=O)(Nc1nc(SCc2ccc(Cl)cc2)n[nH]1)c1ccc(-c2ccccn2)s1	3.4
CSc1nc(N)nc(-c2ccc(C(F)(F)F)cc2)n1	0
O=C(Nc1ccccc1Sc1c(Cl)cncc1Cl)c1ccc(Cl)cc1	0
COc1ccc(-c2csnn2)cc1S(=O)(=O)Nc1ccccc1	0
Cc1cc(C)c2c(c1)-c1cc(C)nn1C(c1ccc(O)c(O)c1)N2 (centres undefined)	8.6
CCOC(=O)CSc1nc(NC)c2c3c(sc2n1)CCCC3	3.2
COc1ccccc1OCCSc1nc(C)cc(C)n1	0
CCCN(CCC)C(=O)C1Sc2nnc(C)n2NC1c1ccc(Cl)cc1 (centres undefined)	0
C=CCOc1c(Cl)cc(CNCCSc2nnnn2C)cc1OC	0
CSc1nc(SC)c(C#N)c(-c2ccco2)n1	0
CCN(CC)CCNc1nc(C)nc2c1sc1nc3c(cc12)COC(C)(C)C3	0
COc1cc(-c2ccc3c(c2)OCO3)cc(=O)c2c(C)oc(C)c12	0
CCn1c[n+](CC(O)COc2ccccc2C)c2ccccc21 (centres undefined)	0
Oc1ccc2ncccc2c1C(Nc1ccccn1)c1ccccc1F (centres undefined)	0
CNC(C)CN1c2ccccc2Sc2ccccc21 (centres undefined)	0
CCOC(=O)C1=C(C(=O)OCC)SC(=C2C(=S)C(C)(C)N(C(C)=O)c3cc(C)ccc32)S1	3.4
Cc1ccc(C2CC(C(F)(F)F)n3nc(C(=O)NC(C)C)cc3N2)cc1 (centres undefined)	0
Cc1nnc(NC(=O)CSc2ccccn2)s1	0
SMILES	Dicer inh
CC(C)c1nc2sc3c(NCCO)ncnc3c2c2c1CCCC2	0
O=c1nc(Nc2ccccc2)nc(Nc2ccccc2)[nH]1	0
COc1ccc(C(=O)/C=C/Sc2cc(Cl)ccc2Cl)cc1	0
CC(C)c1nc2c(c3c1[nH]c1ccccc13)C(=O)CC(C)(C)C2	0
Cc1csc2c(=O)sc(NC(=O)c3ccco3)nc12	0
COc1ccc(C(CC(=O)c2ccco2)SCc2ccco2)cc1OC (centres undefined)	0
O=C1/C(=C/c2ccc(Cl)cc2)COC/C1=C\c1ccc(Cl)cc1	0
CC(=O)OC[C@H]1O[C@@H](NC(N)=O)[C@H](OC(C)=O)[C@@H](OC(C)=O)[C@@H]1OC(C)=O	0
O=C(O)C1C2CC=CC2c2cc(Br)cc3c2N1CC1CC=CC31 (centres undefined)	0
Cc1nn(S(=O)(=O)c2ccc(-c3cc(C(F)(F)F)n(C)n3)s2)c(C)c1Br	0
CSC(=NCc1ccco1)Nc1ccc(C)cc1C	4.1
Cc1ccc(S(=O)(=O)NCCc2ccc(S(N)(=O)=O)cc2)cc1	0
FC(F)(F)c1cc(-c2nccs2)nc2cc(-c3ccccc3)nn12	0
Oc1ccc2ccccc2c1N=Nc1cccc(Cl)c1	0
COc1cccc(NC2SC(=O)N(c3ccccc3)C2=O)c1 (centres undefined)	49
Cc1cc(NNS(=O)(=O)c2ccc(Cl)cc2)nc2c1c(C)nn2C	4.4
O=C(NCCN1CCOCC1)c1cc2nc3c(c(C(F)(F)F)n2n1)CCc1ccccc1-3	4.3
O=c1oc2c(-c3ccccc3Cl)cc(O)cc2s1	3.6
CC(O)[C@H](NC(=O)OC(C)(C)C)C(=O)O (some centres undefined)	0
CCOC(=O)c1c(-c2ccc(F)cc2)csc1N	0
C#CCN1C(=O)C(O)(CC(=O)c2c(C)cc(C)cc2C)c2ccccc21 (centres undefined)	4.3
FC(F)(F)c1ccncc1-c1nnnn1-c1ccccc1Cl	0
CN(C)N1C(=O)c2cccc3cccc(c23)C1=O	0
O=[N+]([O-])c1ccc(-n2ncc(-c3nnc(-c4cccs4)o3)c2C(F)(F)F)cc1	0
Cc1ccc(OCC2CN(Cc3ccccc3)C(=O)O2)cc1 (centres undefined)	0
COC(=O)c1sc(-c2ccc(C(C)(C)C)cc2)cc1NS(=O)(=O)c1cn(C)cn1	0
CC1CN(c2nc3ccccc3nc2SCC(=O)NC2CCCC2)CC(C)O1 (centres undefined)	0
O=C(NCc1sccc1COc1ccc(Cl)cc1)Nc1ccccc1F	4.5
O=[N+]([O-])c1cc(Cl)ccc1S(=O)(=O)c1ccccc1	0
O=C1c2cccc3c(N4CCOCC4)ccc(c23)C(=O)N1c1cc(Cl)ccc1O	8.3
